Results filed as inconclusive are left out. Active and inactive are the calls of the source. The calls were made as follows, unless noted: active = hit-call score of the fitted dose curve at least 0.9, where 1 is the maximum; inactive = score below 0.9.
Legend:
[1] = ATG_TAL_CIS: Attagene CIS-FACTORIAL HepG2 Assay for human TAL Basal Promoter (AID 2282966); settings: HepG2 Attagene cis-factorial TAL promoter reporter; actives raise or lower the signal;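 also: background control endpoint measuring basal TAL promoter reporter mRNA not a specific factor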
Method in brief: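 Fluorescence of labelled reporter cDNA fragments, resolved by capillary electrophoresis, gave the readout. Human HepG2 liver cells carried transiently transfected cis-element reporter units and were treated for 24 hours; activity was fitted bidirectionally against DMSO.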

[2] = ATG_TGFb_CIS: Attagene CIS-FACTORIAL HepG2 Assay for human Transforming Growth Factor (TGF) (AID 2282967); settings: HepG2 Attagene CIS TGFb reporter, mRNA transcription; actives raise or lower the signal
Method in brief: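 HepG2 cells transiently transfected with cis-promoter-driven multiple reporter units measure endogenous TF activity; reporter mRNA quantified at 24 h by RT-PCR, FAM labeling, HpaI digestion and capillary electrophoresis. Bidirectional fit vs DMSO.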

[3] = ATG_VDRE_CIS: Attagene CIS-FACTORIAL HepG2 Assay for human Vitamin D Receptor Element (VDRE) (AID 2282968); settings: HepG2 VDRE cis-reporter transcription, actives raise or lower the signal
Method in brief: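 In transiently transfected HepG2 liver cells, gain or loss of reporter mRNA after 24 h exposure is scored relative to DMSO, using fluorescence detection by capillary electrophoresis of RT-PCR products.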

[4] = molecular target: Nuclear receptor subfamily 1 group I member 3 (Homo sapiens) (UniProt Q14994); assay: ATG_CAR_TRANS: Attagene TRANS-FACTORIAL HepG2 Assay for human Constitutive Androstane Receptor (CAR) (AID 2282969; active = hit-call score of the fitted dose curve at least 0.9, where 1 is the maximum;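 also: activators raise reporter mRNA above DMSO so AC50 marks induction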); settings: HepG2 Attagene TRANS-FACTORIAL CAR reporter
Chain of Nuclear receptor subfamily 1 group I member 3 (Homo sapiens) (Q14994 whole entry, looked up, the tested form may be a part): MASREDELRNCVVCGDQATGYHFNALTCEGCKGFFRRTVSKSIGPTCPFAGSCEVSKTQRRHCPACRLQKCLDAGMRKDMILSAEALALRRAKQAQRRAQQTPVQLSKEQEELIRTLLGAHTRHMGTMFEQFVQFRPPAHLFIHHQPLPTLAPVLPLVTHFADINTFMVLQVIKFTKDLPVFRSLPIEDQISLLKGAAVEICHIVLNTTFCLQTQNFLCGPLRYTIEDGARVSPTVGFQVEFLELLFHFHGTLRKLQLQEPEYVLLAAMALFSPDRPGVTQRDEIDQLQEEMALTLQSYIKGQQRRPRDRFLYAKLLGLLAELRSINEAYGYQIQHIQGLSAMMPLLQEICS
Method in brief: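 Readout is reporter mRNA induction, quantified by fluorescent primer extension and capillary electrophoresis after RT-PCR. Cells were HepG2 transiently carrying chimeric NR-Gal4 constructs with GAL4-UAS reporters, treated for 24 h; activity scored upward from DMSO.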

[5] = molecular target: Estrogen receptor (Homo sapiens) (UniProt P03372); assay: ATG_ERa_TRANS: Attagene TRANS-FACTORIAL HepG2 Assay for human Estrogen Receptor alpha (ERa) (AID 2282970; active = hit-call score of the fitted dose curve at least 0.9, where 1 is the maximum); settings: HepG2 Attagene TRANS ERa GAL4 reporter, mRNA
Chain of Estrogen receptor (Homo sapiens) (P03372 whole entry, looked up, the tested form may be a part): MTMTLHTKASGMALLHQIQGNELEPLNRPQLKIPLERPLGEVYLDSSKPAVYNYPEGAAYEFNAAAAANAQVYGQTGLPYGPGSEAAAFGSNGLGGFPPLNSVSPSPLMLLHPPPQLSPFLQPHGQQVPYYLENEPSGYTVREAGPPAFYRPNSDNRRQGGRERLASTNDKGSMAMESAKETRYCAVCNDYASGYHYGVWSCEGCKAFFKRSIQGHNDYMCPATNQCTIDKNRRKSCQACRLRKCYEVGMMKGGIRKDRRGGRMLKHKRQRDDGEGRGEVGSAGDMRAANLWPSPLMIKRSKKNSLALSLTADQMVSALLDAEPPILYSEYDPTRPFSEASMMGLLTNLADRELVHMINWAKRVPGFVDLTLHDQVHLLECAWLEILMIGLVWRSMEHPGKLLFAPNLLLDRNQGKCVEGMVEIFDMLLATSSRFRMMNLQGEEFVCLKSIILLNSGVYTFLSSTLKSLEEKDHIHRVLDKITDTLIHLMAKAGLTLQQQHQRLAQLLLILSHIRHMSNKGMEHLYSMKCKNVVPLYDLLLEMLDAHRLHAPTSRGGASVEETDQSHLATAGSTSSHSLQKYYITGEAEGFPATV
Method in brief: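 Human liver HepG2, transient transfection of multiple GAL4-UAS reporter units; TRANS format (exogenous NR-Gal4 chimera). 24 h dosing. Readout: reporter mRNA, RT-PCR, 6-FAM primer extension, HpaI digest, capillary electrophoresis. Positive direction vs DMSO.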

[6] = molecular target: X-box-binding protein 1 (Homo sapiens) (UniProt P17861); assay: ATG_Xbp1_CIS: Attagene CIS-FACTORIAL HepG2 Assay for human X-box Binding Protein 1 (XBP1) (AID 2282972); settings: HepG2 XBP1 cis-element reporter, Attagene multiplex; actives raise or lower the signal
Chain of X-box-binding protein 1 (Homo sapiens) (P17861 whole entry, looked up): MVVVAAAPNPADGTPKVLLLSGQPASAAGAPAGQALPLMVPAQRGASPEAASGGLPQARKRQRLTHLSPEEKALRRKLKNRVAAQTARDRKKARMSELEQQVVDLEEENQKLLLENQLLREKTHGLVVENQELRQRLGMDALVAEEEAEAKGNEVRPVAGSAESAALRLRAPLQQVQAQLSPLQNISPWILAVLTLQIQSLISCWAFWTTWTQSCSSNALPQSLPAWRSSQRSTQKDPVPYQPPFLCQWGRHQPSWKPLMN
Method in brief: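 HepG2 cells transiently transfected with cis-regulated multiple reporter transcription units; endogenous transcription factor activity measured 24 hours after chemical dosing. Reporter mRNA quantified by RT-PCR, 6-FAM primer extension, HpaI digestion and capillary electrophoresis; bidirectional fitting versus DMSO.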

[7] = ATG_M_19_TRANS: Attagene TRANS-FACTORIAL HepG2 Assay for M19 Transcription Factor (Internal Marker) (AID 2282974; active = hit-call score of the fitted dose curve at least 0.9, where 1 is the maximum); settings: HepG2 Attagene TRANS-FACTORIAL M19 internal marker reporter
Method in brief: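 HepG2 transiently transfected with GAL4-UAS multiplex reporter constructs, exposed 24 h; reporter RNA quantified by RT-PCR, 6-FAM labeling, HpaI digestion and capillary electrophoresis; internal background marker fitted upward versus DMSO.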

[8] = ATG_Hpa5_TRANS: Attagene TRANS-FACTORIAL HepG2 Assay for human GAL4-Hpa5 Hepatocyte Transcription Factor Basal Promoter (AID 2282975; active = hit-call score of the fitted dose curve at least 0.9, where 1 is the maximum;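 also: hits are increases in reporter mRNA over DMSO baseline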); settings: HepG2 Attagene GAL4-Hpa5 transcription reporter
Method in brief: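 Basal-promoter GAL4 background control within the HepG2 trans-factorial panel of transiently transfected reporter units. Reporter mRNA is measured 24 h after dosing by RT-PCR and capillary electrophoresis, fitted for gain of signal versus DMSO.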

[9] = molecular target: Steroid hormone receptor ERR1 (Homo sapiens) (UniProt P11474); assay: ATG_ERRa_TRANS: Attagene TRANS-FACTORIAL HepG2 Assay for human Estrogen-Related Receptor alpha (ERRa) (AID 2282971; active = hit-call score of the fitted dose curve at least 0.9, where 1 is the maximum); settings: HepG2 Attagene TRANS reporter, ERRa transactivation
Chain of Steroid hormone receptor ERR1 (Homo sapiens) (P11474 whole entry, looked up, the tested form may be a part): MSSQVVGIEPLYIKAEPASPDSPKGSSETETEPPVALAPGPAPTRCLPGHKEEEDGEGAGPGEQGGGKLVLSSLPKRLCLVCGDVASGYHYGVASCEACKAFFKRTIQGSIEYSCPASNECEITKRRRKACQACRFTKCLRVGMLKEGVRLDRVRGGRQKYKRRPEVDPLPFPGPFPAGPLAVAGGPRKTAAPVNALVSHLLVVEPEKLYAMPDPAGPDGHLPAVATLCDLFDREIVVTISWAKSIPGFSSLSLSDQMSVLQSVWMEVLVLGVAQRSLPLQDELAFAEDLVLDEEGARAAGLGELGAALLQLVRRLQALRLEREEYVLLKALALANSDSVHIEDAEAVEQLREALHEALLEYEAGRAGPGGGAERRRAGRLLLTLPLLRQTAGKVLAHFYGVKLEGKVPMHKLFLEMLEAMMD
Method in brief: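 Reporter transcript induction was quantified by RT-PCR and capillary electrophoresis of FAM-labelled, HpaI-cut products after 24 h treatment of HepG2 cells carrying transiently transfected GAL4-UAS reporter units and an exogenous ERRa-Gal4 fusion; activity scored as increase over DMSO.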

[10] = molecular target: Androgen receptor (Homo sapiens) (UniProt P10275); assay: ATG_AR_TRANS: Attagene TRANS-FACTORIAL HepG2 Assay for human Androgen Receptor (AR) (AID 2282973; active = hit-call score of the fitted dose curve at least 0.9, where 1 is the maximum); settings: HepG2 Attagene TRANS-FACTORIAL AR reporter transcription
Chain of Androgen receptor (Homo sapiens) (P10275 whole entry, looked up, the tested form may be a part): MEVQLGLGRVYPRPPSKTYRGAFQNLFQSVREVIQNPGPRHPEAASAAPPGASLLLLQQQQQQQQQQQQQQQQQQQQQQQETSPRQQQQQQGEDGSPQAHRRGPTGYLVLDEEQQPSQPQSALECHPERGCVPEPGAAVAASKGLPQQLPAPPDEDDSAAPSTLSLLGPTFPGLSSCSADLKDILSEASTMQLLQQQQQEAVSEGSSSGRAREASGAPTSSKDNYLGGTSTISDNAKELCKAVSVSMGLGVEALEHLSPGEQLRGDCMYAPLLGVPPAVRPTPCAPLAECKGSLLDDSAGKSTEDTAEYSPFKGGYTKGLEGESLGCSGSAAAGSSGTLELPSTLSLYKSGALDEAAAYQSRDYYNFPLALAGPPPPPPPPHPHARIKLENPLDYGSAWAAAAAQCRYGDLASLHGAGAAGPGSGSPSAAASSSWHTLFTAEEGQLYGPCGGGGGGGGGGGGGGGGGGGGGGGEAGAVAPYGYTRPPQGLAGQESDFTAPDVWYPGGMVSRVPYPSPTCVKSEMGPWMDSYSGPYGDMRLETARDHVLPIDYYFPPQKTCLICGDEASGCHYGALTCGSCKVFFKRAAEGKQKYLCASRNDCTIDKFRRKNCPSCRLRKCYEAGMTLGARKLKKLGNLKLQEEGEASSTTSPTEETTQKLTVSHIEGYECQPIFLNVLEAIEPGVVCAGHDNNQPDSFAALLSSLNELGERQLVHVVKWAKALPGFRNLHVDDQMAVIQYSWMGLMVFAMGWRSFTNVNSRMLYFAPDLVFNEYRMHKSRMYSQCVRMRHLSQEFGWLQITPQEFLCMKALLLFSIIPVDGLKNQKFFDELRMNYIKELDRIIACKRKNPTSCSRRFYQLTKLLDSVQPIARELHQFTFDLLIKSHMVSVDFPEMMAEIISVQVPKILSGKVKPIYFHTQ
Method in brief: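 Steps: transfect HepG2 with multiple GAL4-UAS reporter transcription units (TRANS format, exogenous NR-Gal4 protein); dose 24 h; isolate RNA, reverse-transcribe, PCR-amplify, FAM-label, HpaI-digest; resolve by capillary electrophoresis. Positive direction vs DMSO.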

Measured: AC50

Nc1cnn(-c2ccccc2)c(=O)c1Cl
not listed: [9] | [10]
inactive: all other assays above

CC(C)Nc1nc(Cl)nc(NC(C)C)n1
not listed: [7] | [10]
inactive: all other assays above

CC(C)N1C(=O)N(c2ccccc2)CSC1=NC(C)(C)C
not listed: [9]
inactive: all other assays above

O=C1C2CC=CCC2C(=O)N1SC(Cl)(Cl)Cl (stereo unspecified)
not listed: [10]
inactive: all other assays above

O=C(O)c1c(Cl)ccc2cc(Cl)cnc12
not listed: [8] | [9] | [10]
inactive: all other assays above

CC1(C)C(C(=O)OC(C#N)c2cccc(Oc3ccccc3)c2)C1(C)C (stereo unspecified)
active: [3] 6.46 µM | [5] 21.3 µM
inactive: [1] | [2] | [4] | [6] | [8]

COP(=S)(OC)Oc1ccc([N+](=O)[O-])c(C)c1
active: [3] 34.1 µM | [5] 17.9 µM | [6] 50 µM
not listed: [8] | [10]
inactive: all other assays above

CCOc1cc(C(C)(C)C)ccc1C1COC(c2c(F)cccc2F)=N1 (stereo unspecified)
active: [3] 1.36 µM
not listed: [8] | [10]
inactive: all other assays above

CCNC(=O)NC(=O)C(C#N)=NOC
not listed: [8] | [10]
inactive: all other assays above

COC(=O)NS(=O)(=O)c1ccc(N)cc1
inactive: [1] | [2] | [3] | [4] | [9] | [6]

CNC(=O)Oc1cccc2ccccc12
active: [5] 50 µM
not listed: [8] | [9] | [10]
inactive: all other assays above

O=C(Nc1ccccc1-c1ccc(Cl)cc1)c1cccnc1Cl
active: [3] 13.7 µM
not listed: [7] | [10]
inactive: all other assays above

COC(=O)c1c(C(F)F)nc(C(F)(F)F)c(C2=NCCS2)c1CC(C)C
active: [3] 0.879 µM | [5] 19.6 µM
not listed: [10]
inactive: all other assays above

CCNP(=S)(OC)O/C(C)=C/C(=O)OC(C)C (stereo unspecified)
active: [3] 13.8 µM | [5] 31.9 µM
inactive: [1] | [2] | [4] | [6]

C=C(C)CN(CC)c1c([N+](=O)[O-])cc(C(F)(F)F)cc1[N+](=O)[O-]
active: [3] 25.1 µM | [5] 30.7 µM
not listed: [10]
inactive: all other assays above

CCCCOCN(C(=O)CCl)c1c(CC)cccc1CC
active: [3] 0.5 µM
not listed: [8]
inactive: all other assays above

Source: PubChem BioAssay (EPA / NIEHS)
